Here are results for 40 compounds from PubChem BioAssay (NCATS).

Molecules are shown by their SMILES. Inconclusive results are not listed. Calls of active or inactive are those of the source. Calls come from the whole dose curve; as a rule, active = well fitted cell-killing curve with a large enough effect; inconclusive = small, poorly fitted or top-dose-only effect; inactive = flat fitted curve, though single readings scatter.

This experiment in a line: Cell Viability - Renal Proximal Tubule (AID 545). Note: nearly all actives have a fitted effect of over 40% in size. The conditions noted are these: renal proximal tubule cells viability; series mostly up to 91.7 µM. The source says: NIH Chemical Genomics Center [NCGC]
NIH Molecular Libraries Screening Centers Network [MLSCN]
National Institutes of Environmental Health Sciences [NIEHS]
National Toxicology Program [NTP]
We have developed a 1536-well cell-based assay for quantitative high throughput screening (qHTS) against a number of cell lines to determine in vitro cytotoxicity of small molecules. This particular assay uses the renal proximal tubule cells which are derived from normal kidney cells freshly isolated from rat.
NCGC Assay Protocol Summary:
The CellTiter-Glo luminescent cell viability assay (Promega) is a homogeneous method to measure the number of viable cells in culture. The end point readout of this assay is based on quantitation of intracellular ATP, an indicator of metabolic activity, using the luciferase reaction. Luciferase catalyzes the oxidation of beetle Luciferin to oxyluciferin and light in the presence of ATP. The luminescent signal is proportional to amount of ATP present.
Using the CellTiter-Glo luminescent cell viability assay, the amount of cellular ATP was measured in the renal proximal tubule cells with complete culture medium following compound treatment for 40 hours. The assay was performed in opaque white Kalypsys 1536-well plates. In the screen, tamoxifen and doxorubicin were used as positive controls. Library compounds were measured for their ability to cause acute toxicity in the cell line, as reflected by a decrease in intracellular ATP levels, in a concentration-dependent manner. […] AC50 values were determined from concentration-response data modeled with the standard Hill equation.
qHTS protocol for CellTiter Glo renal proximal tubule cell assay
[Step] [Parameter] [Value] [Description]
1. Reagent; 5 uL; 1000 renal proximal tubule cells/well
2. Time; 5 hr; 37 °C incubation
4. Controls; 23 nL; Tamoxifen 0.34 uM to 100 uM & Doxorubicin 0.02 nM to 100 uM
5. Time; 40 hr; 37 °C incubation
6. Reagent; 5 uL; CellTiter Glo reagent
7. Time; 20 min; Room Temperature
8. Detection; Luminescence; Viewlux plate reader
Keywords: cell viability, cytotoxicity, renal proximal tubule cells, luminescence, NTPHTS, NTPHTS_NCGC, NIEHS, EPA, DSSTox, MLSMR, MLSCN, NIH Roadmap, qHTS, NCGC
Take `C[N+](=O)[O-]`: the call was inactive.

Consider `CCN(N=O)C(N)=O`, for which the call was inactive.

For `CCC(Cl)[N+](=O)[O-]` (stereo not given), the compound was called inactive.

Take `CCCCCOC(=O)c1ccccc1C(=O)OCCCCC`: the call was inactive.

`O=[N+]([O-])CCO`: the outcome was inactive.

As for `CCCCCCCCCCCCCl`, the outcome was inactive.

Take `O=[N+]([O-])c1cc(Cl)c(Cl)c(Cl)c1`: the compound was classed as inactive.

Take `CC(=O)[O-].CC(=O)[O-].CC(=O)[O-].[Cr+3]`: the compound was called inactive.

Turning to `C=CC(=O)OCCO`, the compound was called inactive.

On to `O=C(O)c1cccc(Cl)c1`, for which the compound was classed as inactive.

For the compound `Cc1ccc2c(C)cccc2c1`, the compound was called inactive.

Consider `[N-]=[N+]=[N-]`, for which the compound was classed as inactive.

Take `Cl/C=C\Cl`: the call was inactive.

Consider `CN=C=O`, for which the call was inactive.

Take `Cc1cnc[nH]1`: the compound was called inactive.

As for `Nc1c(Br)cc([N+](=O)[O-])cc1[N+](=O)[O-]`, the call was inactive.

As to `c1ccc(NNc2ccccc2)cc1`, the call was inactive.

Take `Oc1cc(Cl)cc(Cl)c1`: the call was inactive.

Turning to `COc1c(C(C)(C)C)cc([N+](=O)[O-])c(C)c1[N+](=O)[O-]`, the outcome was inactive.

In the case of `O=[N+]([O-])c1ccc2c3c(cccc13)CC2`, the call was inactive.

As for `OCCOCCO`, the outcome was inactive.

`CC(C)Br`: the compound was classed as inactive.

As for `C=CC#N`, the compound was called inactive.

Consider `CC12CC1(C)C(=O)N(c1cc(Cl)cc(Cl)c1)C2=O` (stereo not given), for which the result was inactive.

As to `CCCCOC(=O)c1ccccc1N`, the call was inactive.

On to `Cc1ccc(N=C=O)cc1N=C=O`, for which the call was inactive.

Consider `C=CCCC#N`, for which the result was inactive.

Regarding `O=[N+]([O-])c1ccccc1CCl`, the compound was classed as inactive.

In the case of `CCCCCC[N+](=O)[O-]`, the compound was called inactive.

On to `CC(=O)CCC(C)=O`, for which the compound was called inactive.

As to `CN(C)c1ccc(N(C)C)cc1`, the outcome was inactive.

Consider `O=[N+]([O-])c1ccc(O)c([N+](=O)[O-])c1`, for which the outcome was inactive.

On to `CCOP(=O)(OCC)OCC`, for which the call was inactive.

As to `Oc1c(Cl)cccc1Cl`, the compound was classed as inactive.

With `CC(C)(COCC1CO1)COCC1CO1` (stereo not given), the compound was called inactive.

For `CCCCCCCCCCCOC(=O)c1ccccc1C(=O)OCCCCCCCCCCC`, the compound was called inactive.

For the compound `C=CC(=O)OCC(CC)CCCC` (stereo not given), the compound was classed as inactive.

On to `Clc1cccc2ccccc12`, for which the compound was called inactive.

For the compound `N#CC(O)c1ccccc1` (stereo not given), the compound was classed as inactive.

Take `CC(C)(OOC(C)(C)c1ccccc1)c1ccccc1`: the outcome was inactive.
